# Assays:
# Assay in all cases: PBM binding z-score (relative to random genomic background probes); higher = stronger binding; sequences stand for … in GC…GCGATTGACAGCGTAGAATGAAGG
# [1] = system: FXR:RXRa (NR concentration 270 nM, RXRa partner concentration 90 nM)
# How it was run: (§1)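 Binding z-scores take random background probes as their reference. They come from custom Agilent 4×180K protein-binding microarrays incubated 1 h with ligand-free nuclear receptor dimers, with antibodies against each partner (one per run) detecting binding. Scanned fluorescence was regression-normalized.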
# [2] = system: LXRa:RXRa (NR concentration 270 nM, RXRa partner concentration 90 nM)
# How it was run: as §1
# [3] = system: LXRa homodimer (NR concentration 270 nM)
# How it was run: as §1
# [4] = system: LXRb:RXRa (NR concentration 270 nM, RXRa partner concentration 90 nM)
# How it was run: as §1
# [5] = system: LXRb homodimer (NR concentration 270 nM)
# How it was run: as §1
# [6] = system: PPARa:RXRa (NR concentration 270 nM, RXRa partner concentration 90 nM)
# How it was run: as §1
# [7] = system: PPARg:RXRa (NR concentration 180 nM, RXRa partner concentration 90 nM)
# How it was run: as §1
# [8] = system: PPARg:RXRa 270nM:90nM, anti-RXR (NR concentration 270 nM, RXRa partner concentration 90 nM)
# How it was run: as §1
# [9] = system: PPARg:RXRa 30nM:10nM, anti-RXR (NR concentration 30 nM, RXRa partner concentration 10 nM)
# How it was run: as §1
# [10] = system: PPARg:RXRa 90nM:30nM, anti-RXR (NR concentration 90 nM, RXRa partner concentration 30 nM)
# How it was run: as §1
# [11] = system: PPARg:RXRa DBDmut IVT, anti-RXR (DBD mutation: RXRa K156A/R161A, NR concentration 270 nM, RXRa partner concentration 90 nM)
# How it was run: as §1
# [12] = system: PPARg:RXRa IVT, anti-PPARg (NR concentration 270 nM, RXRa partner concentration 90 nM)
# How it was run: as §1
# [13] = system: PPARg DBDmut:RXRa IVT, anti-PPARg (DBD mutation: PPARg1 K132A/R137A, NR concentration 270 nM, RXRa partner concentration 90 nM)
# How it was run: as §1
# [14] = system: PPARg DBDmut IVT, anti-PPARg (DBD mutation: PPARg1 K132A/R137A, NR concentration 270 nM)
# How it was run: as §1
# [15] = system: PPARg homodimer (NR concentration 180 nM)
# How it was run: as §1
# [16] = system: PXR:RXRa (NR concentration 270 nM, RXRa partner concentration 90 nM)
# How it was run: as §1
# [17] = system: PXR homodimer (NR concentration 270 nM)
# How it was run: as §1
# [18] = system: RARa:RXR (NR concentration 270 nM, RXRa partner concentration 90 nM)
# How it was run: as §1
# [19] = system: RARa homodimer (NR concentration 270 nM)
# How it was run: as §1
# [20] = system: RARb:RXRa (NR concentration 270 nM, RXRa partner concentration 90 nM)
# How it was run: as §1
Sequence,PBM binding z-score [1],PBM binding z-score [2],PBM binding z-score [3],PBM binding z-score [4],PBM binding z-score [5],PBM binding z-score [6],PBM binding z-score [7],PBM binding z-score [8],PBM binding z-score [9],PBM binding z-score [10],PBM binding z-score [11],PBM binding z-score [12],PBM binding z-score [13],PBM binding z-score [14],PBM binding z-score [15],PBM binding z-score [16],PBM binding z-score [17],PBM binding z-score [18],PBM binding z-score [19],PBM binding z-score [20]
CCGACTTGGGCAAGGTTACCATAACGCACAGCCA,0.05,0.652,-0.339,0.538,-0.76,0.821,0.77,0.417,-0.317,0.00151,0.0909,0.144,-0.175,-0.816,0.358,0.327,0.162,0.774,0.309,0.889
AGAATGAGGTTATCCGTAGATCAGGGAAGAAAGT,2.59,2.06,-0.212,1.57,-0.253,3.44,1.63,2.05,0.418,1.32,3.68,2.42,0.156,1.03,0.547,1.17,0.231,1.76,0.02,1.66
ATCGAAAGGTCGACGAGGTGATTATACACCGTTT,4.8,3.43,0.0538,2.93,0.337,4.39,2.85,3.08,1.22,2.14,0.604,1.86,1.29,0.577,1.31,3.32,1.07,3.76,0.346,3.78
ATCGAAAGCTCGAGGTGAGTATAGAGAAAGGGAA,-0.382,-0.596,-0.515,-0.793,-0.851,-0.028,0.163,-0.516,-0.268,-0.554,-0.98,0.455,0.71,0.162,-1.14,-0.37,-0.567,-0.162,-0.838,0.00915
CTCGAAAGGGCGGTTGAGGTGAGTATACGGATAA,1.23,-0.197,-0.251,-0.253,-0.452,0.0374,0.00915,-0.518,-0.508,-0.301,-0.112,-0.15,0.116,0.0622,0.247,0.233,0.128,0.395,-0.275,1.08
AGAATGAGGTTATACGTAGATGAGGGAAGAAAGT,2.17,1.97,0.0433,1.72,0.276,3.19,2.17,2.49,1.05,1.88,3.97,2.32,1.45,0.893,1.18,1.18,0.759,1.96,0.66,1.57
TCGAGTACGTTACCAATGGGGCATTCAGCTTTCT,-0.0711,-0.26,-0.435,0.321,-0.0116,0.16,-0.0505,0.394,1.32,0.788,0.846,-0.201,-0.329,-0.495,-0.459,0.154,-0.778,0.193,-0.477,0.0471
TCTAGCAGGCCAGAGGGTGACTCAAGAGGTACGG,-0.401,0.0114,-0.795,-0.373,-1.42,0.54,1.05,2.1,1.99,2.19,0.764,0.183,-1.35,-1.1,-0.406,-0.274,-0.839,-0.247,-1.15,0.306
TATCCTAGGTCATGCGGGCCAGTATAGTGTCGGC,4.73,5.7,4.76,2.7,2.07,4.14,3.92,3.74,1.55,2.88,3.98,4.97,1.6,1.66,1.75,2.04,0.212,2.76,-0.133,3.9
CCTATTAATTGACCATAAGGGCAACCGAAGCTCG,0.865,0.6,1.66,0.747,0.711,0.737,0.586,0.878,0.302,0.73,0.352,0.562,0.908,0.978,2.66,0.673,1.92,1.11,3.76,1.42
CGTCAAAGTTCAACGAAGGTAACGTAAAGCACGC,5.82,5.6,2.79,3.6,1.02,4.68,4.43,4.94,2.06,4.07,0.66,1.92,0.175,0.224,2.37,4.52,2.37,3.37,0.936,5.18
TCTGTTAGTTGATTAGGGCAACCGAAACAGCGGA,0.614,0.576,0.141,0.571,1.9,0.523,0.000964,1.9,3.28,2.74,1.71,1.89,1.51,1.52,1.09,0.57,0.354,0.456,0.969,1.19
CAAACTAGGTCACAGAGATCAAAGTCCGTGCGTA,4.32,3.26,0.659,2.41,0.38,5.25,8.83,7.25,5.12,7.3,8.62,9.06,1.86,1,2.16,2.28,0.448,2.78,0.89,4.03
CCTAGTTGGTCAGGAGGTCATACACCGGATATGA,3.81,3.61,2.79,3.13,0.702,3.89,2.72,3.82,1.58,2.89,1.25,3.03,0.324,0.888,3.21,3.99,1.57,4.19,1.23,3.33
ATCTCTATGTAAAAGTTCAGTGAATCCCGAGGAT,0.48,1.17,1.3,0.915,0.829,2.49,3.27,4.6,3.31,4.95,-0.373,1.21,1.18,0.786,1.41,1.78,1.21,1.08,0.424,2.23
